In PubChem BioAssay AID720513 (Broad Institute, 2013):
In all, about 2,100 compounds went through this assay and about 480 (23%) were called active. Another 5% or so got no clear call; they are omitted.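 The calls were made as follows: active = fitted curve reaches 40% activation at or below the top valid concentration, in every replicate test; inconclusive = replicate tests disagree on the call; inactive = the rest, including activity in the opposite direction.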 A selection follows. Results with a measured potency or affinity are listed apart.

experiment: activators raising PGC1a acetylation in cells, dose response, cell-based, cherry-picked samples, set 6 (AID 720513); settings: U2OS PGC1a acetylation AlphaLISA, overnight, 0 = neutral, -100 = inhibitor control; series mostly up to 19.5 µM; activation (acetylation increase): at the top concentration;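 also: cells made to overexpress flag tagged PGC1a plus GCN5 acetyltransferase by viral infection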

Activation (acetylation increase), inactive:
O=C(Nc1cccc2c1CCCC2)c1ccccc1Br 9.7%
C/C(=C\C(=O)N1CCc2ccccc21)C(=O)O 0.143%
CC(C)(C)NCCC(O)c1cc(C(F)(F)F)nc2c(C(F)(F)F)cccc12 (stereo not given) 22.3%
CCN(CC)CC#CCOC(c1ccccc1)c1ccccc1 -2.02%
O=[N+]([O-])c1ccc(Oc2ccc(F)cc2)c2ccncc12 -22.8%
O=C(Nc1cc(C(F)(F)F)ccc1N1CCOCC1)c1ccccc1 4.26%
COc1ccc(Br)cc1S(=O)(=O)NCc1ccccc1 7.45%
O=C(O)CCCC(=O)Nc1ccc(Br)cc1C(=O)O -2.91%
CC(C)[C@H]1COCCS(=O)(=O)N1Cc1ccccc1F -26.2%
C[C@H](CO)N1C[C@H](C)[C@H](CN(C)S(=O)(=O)c2ccccc2C#N)OCc2cnnn2CCCC1=O -23.1%
CC1CC1C(=O)N(C)CC(=O)Nc1cccc(F)c1 (stereo not given) 22.2%
CCCN(C)C[C@@H]1Oc2cc(C#CC3CCCC3)ccc2S(=O)(=O)N([C@H](C)CO)C[C@@H]1C 14.2%
CCOCCCNC(=O)c1ccccc1SC 20.7%
Fc1cccc(-c2ccc([C@@H]3[C@@H]4CN(Cc5nccs5)C[C@H]3N4)cc2)c1 -53.8%
Fc1cccc(CN2C[C@@H]3N[C@H](C2)[C@@H]3c2ccc(-c3cccc(F)c3)cc2)c1 -101%
c1csc(CNc2ncnc3ccc(-c4ccoc4)cc23)c1 -26.5%
CCS(=O)(=O)c1ccc2oc(Nc3ccccc3Br)nc2c1 -16.6%
CCN1C(=O)CCCc2ccccc21 30.4%
O=C(NCC[C@@H]1CC[C@H](NS(=O)(=O)Cc2ccccc2)[C@H](CO)O1)C1CCC1 11.7%
Nc1nc(Nc2ccccc2)nc2ccccc12 -18.8%
CC(=O)c1ccc(Nc2cc(C)nc3ccc(C)cc23)cc1 -36.6%
CN(C)CC(=O)N1CCCCN2[C@@H](CO)[C@H](c3ccc(/C=C/c4ccccc4)cc3)[C@@H]2C1 -19%
Cc1ccc(NC(=O)COC(=O)COc2ccc(Cl)cc2)c([N+](=O)[O-])c1 6.12%
COC(=O)c1ccc(C(=O)OC)c(NC(=O)COC(=O)CCOc2ccc(C)cc2)c1 15.7%
Cc1cc(C)cc(OC(=O)CS(=O)c2ccc(C(F)(F)F)cc2[N+](=O)[O-])c1 (stereo not given) -36.4% [at 10 µM]
C[C@@H]1CCCCO[C@@H](CN(C)S(C)(=O)=O)[C@H](C)CN([C@@H](C)CO)C(=O)c2cc(NC(=O)c3ccccc3)ccc2O1 8.43%
COc1nc(OCCNS(=O)(=O)c2ccc(C)cc2)nc(N(C)C)n1 4.81%
O=C(Nc1nc(-c2ccc3ccccc3c2)cs1)c1ccc(N2C(=O)CCC2=O)cc1 -4.2%
Cc1ccc(CC(=O)Nc2nccs2)cc1 11.1%
C[C@H]1CN([C@@H](C)CO)C(=O)c2cc(NC(=O)Nc3cccc4ccccc34)ccc2O[C@H]1CN(C)S(=O)(=O)c1ccc(Cl)cc1 -6.46% [at 21 µM]
N#C[C@H]1[C@H](c2ccc(C#CC3CCCC3)cc2)[C@H](CO)N1C(=O)Cc1ccccn1 -55.6%
N#C[C@@H]1[C@@H](c2ccc(-c3ccccc3)cc2)[C@@H](CO)N1C(=O)Cc1ccncc1 -41%
C[C@H](CO)N1C[C@H](C)[C@H](CN(C)C(=O)NC2CCCCC2)Oc2cc(C#Cc3cccc(F)c3)ccc2S1(=O)=O -84.8%
CS(=O)(=O)c1sc2nc(-c3cccs3)cc(-c3ccccc3)c2c1N 36.2%
COc1ccc(NC(=O)c2ccc3c(c2)OCO3)cc1Cl -10.9%
COc1ccc(C(=O)Nc2cccc(S(C)(=O)=O)c2)cc1OC 14.5%
C[C@@H]1CN([C@@H](C)CO)C(=O)c2cc(C#CCN(C)C)cnc2O[C@H]1CN(C)Cc1ccc(F)cc1 22% [at 21 µM]
Fc1cccc(CN2C[C@@H]3N[C@H](C2)C3c2ccc(/C=C/c3ccccc3)cc2)c1 (stereo not given in full) -94.1%
CCOC(=O)c1oc2nc3c(cc2c1N)COC(C)(C)C3 36.1%
C[C@H]1CN([C@@H](C)CO)C(=O)c2cc(C#CC(C)(C)O)cnc2O[C@@H]1CN(C)C(=O)C1CCC1 4.88%
O=C(Nc1ccc(F)cc1)C1CCCN1S(=O)(=O)c1cccc2nsnc12 (stereo not given) 2.69%
CC1CCCCN1C(=O)CN(C)S(=O)(=O)c1cccc2nsnc12 (stereo not given) -12%
O=c1c2c3c(sc2n2cnnc2n1Cc1ccccc1)CN(Cc1ccccc1)CC3 29.5%
COC(=O)c1[nH]c2ccc(F)cc2c1NS(=O)(=O)c1ccc(OC)cc1OC -6.12%
O=C(C[C@H]1CC[C@@H](NC(=O)c2ccccc2)[C@H](CO)O1)Nc1ccc(-c2ccccc2)cc1 -60.5%
COc1ccc(CCN2C(=O)N(c3ccc(OC)cc3)C(=O)C2CC(=O)Nc2ccccc2)cc1 (stereo not given) 0.037%
Cc1[nH]c2ccccc2c1C(=O)/C=C/c1ccccc1 -28.1%
CC(=O)c1ccc(N2CCN(C(=O)c3ccc4nc[nH]c4c3)CC2)cc1 16.3%
CSc1nsc(SC)c1NC(=O)Nc1ccccc1C 25.9%
O=C(CN1C(=O)NC2(CCc3ccccc32)C1=O)c1ccc(Br)cc1 (stereo not given) 31% [at 10 µM]
CC1CCN(S(=O)(=O)c2ccc(Oc3ccc([N+](=O)[O-])cc3)cc2)CC1 36%
COCc1c(C(=O)Nc2cccc(S(=O)(=O)N3CCCCC3)c2)oc2ccccc12 21.3%
CCOc1ccc(NC(=O)c2cccc3c2C(=O)N(CCOC)C3)cc1 1.21%
COc1cccc(NC(=O)c2ccccc2-c2ccccc2C(=O)O)c1 11.2%
Cc1c(NC(=O)COC(=O)c2ccccc2O)c(=O)n(-c2ccccc2)n1C 15.7%
C[C@H]1CN([C@@H](C)CO)C(=O)Cc2cc(NS(C)(=O)=O)ccc2O[C@@H]1CN(C)Cc1ccc2c(c1)OCO2 1.57%
C[C@@H]1CN([C@H](C)CO)C(=O)Cc2cc(NC(=O)Cc3ccccc3)ccc2O[C@@H]1CN(C)S(C)(=O)=O 14.9%
C[C@@H]1CN([C@H](C)CO)C(=O)Cc2cc(NC(=O)Nc3ccccc3)ccc2O[C@H]1CN(C)Cc1ccccc1 5.21% [at 21 µM]
C[C@H]1CN([C@@H](C)CO)C(=O)Cc2cc(NC(=O)Nc3ccccc3)ccc2O[C@@H]1CN(C)Cc1ccccc1 -36.2%
C[C@H]1CCCCO[C@H](CN(C)Cc2ccc3c(c2)OCO3)[C@@H](C)CN([C@@H](C)CO)C(=O)c2cc(NC(=O)Nc3ccc(C(F)(F)F)cc3)ccc2O1 -95.8%
Cc1ccccc1Cn1cnc2c(nnn2Cc2ccc(F)cc2)c1=O -4.71%
O=C1Nc2c(Br)cc(Br)c3cccc1c23 1.42%
C[C@@H]1CN([C@@H](C)CO)C(=O)c2cc(C#CCN(C)C)cnc2O[C@@H]1CN(C)S(=O)(=O)c1cn(C)cn1 15.9%
COc1ccc(-c2cnc3c(c2)C(=O)N([C@H](C)CO)C[C@H](C)[C@H](CN(C)S(=O)(=O)c2cccs2)O3)cc1 4.64%
C[C@H]1CN([C@@H](C)CO)C(=O)c2cc(-c3cccc(C(=O)N(C)C)c3)cnc2O[C@@H]1CN(C)S(=O)(=O)c1ccc(F)cc1 -3.94%
COc1ccc(S(=O)(=O)N(C)C[C@@H]2Oc3ncc(-c4ccccc4)cc3C(=O)N([C@H](C)CO)C[C@@H]2C)cc1 24% [at 21 µM]
O=C(C[C@H]1C[C@H]2c3cc(NC(=O)C4CCC4)ccc3O[C@H]2[C@H](CO)O1)NCc1ccc(-c2ccccc2)cc1 14%
O=C1c2ccsc2SCCN1Cc1cccc(Cl)c1 -1.83%
Cc1cccc(N2C(=O)C(Cl)=C(N3CCOCC3)C2=O)c1 -2.12%
O=S(=O)(c1cccs1)N1CCCCN2[C@H](CO)[C@H](c3ccc(/C=C/c4ccccc4)cc3)[C@H]2C1 -41.3%
O=C(NC[C@@H]1N[C@@H](CO)[C@H]1c1ccc(C2=CCCCC2)cc1)c1ccc(F)cc1 21.8%
C[C@H](CO)N1C[C@H](C)[C@@H](CN(C)Cc2ccccc2F)Oc2ncc(Br)cc2C1=O 9.64%
O=S(=O)(Nc1ccccc1N1CCCCC1)c1ccc(F)cc1 29.9%
CCCN(CCC)S(=O)(=O)c1ccc(C(=O)Nc2nnc(CSC)o2)cc1 -2.17%
Cc1noc(C)c1S(=O)(=O)Nc1ccc2c(c1)C(=O)N([C@@H](C)CO)C[C@@H](C)[C@@H](CN(C)S(=O)(=O)c1ccccc1)O2 15%
O=S(=O)(C/C(=C/CO)S(=O)(=O)c1ccccc1)c1ccccc1 -51.6%
CCN(C(=O)CN1CCN(c2ccccc2O)CC1)c1c(N)n(Cc2ccccc2)c(=O)[nH]c1=O 1.96%
CO[C@H](CN(C)S(=O)(=O)c1ccc(Cl)cc1)[C@H](C)CN([C@H](C)CO)S(=O)(=O)c1cccc(Cl)c1 43.3% [at 18 µM]
OCC1OC(Oc2c(Br)cc(Br)cc2Br)C(O)C(O)C1O (stereo not given) 15.7%
CCc1ccc(C(=O)CN(C#N)c2nc(C)cc(C)n2)cc1 -61%
COc1ccc(Cn2nnnc2CN(Cc2cc3ccc(C)cc3[nH]c2=O)C2CCCC2)cc1 -14.1%
COc1ccccc1NS(=O)(=O)c1cc(NC(=O)c2[nH]c(C)c(C(C)=O)c2C)ccc1N1CCOCC1 38.3%
CCCCCCNC(=O)O[C@@]12CN(S(=O)(=O)c3ccc(C)cc3)C[C@]1(O)Cn1c(=O)n(CCCCCC)c(=O)n1C2 -18.4%
O=C(O)c1cc(-c2ccc3c(c2)OCO3)nc2ccccc12 -21.2%
O=C(Nc1cccc(Cl)c1)Nc1ccc2c(c1)OCO2 8.19%
COc1ccc(NC(=O)[C@H](Cc2c[nH]c3ccccc23)NC(=O)[C@@H]2Cc3ccccc3CN2)cc1 3.84%
Clc1ccc2nc(COc3ccccc3)[nH]c2c1 35%
C[C@@H]1CN([C@H](C)CO)C(=O)c2cc(NC(=O)CCCCCC(=O)Nc3ccccc3N)ccc2O[C@H]1CN(C)S(=O)(=O)c1ccc(Cl)cc1 12.1%
C[C@H](CO)N1C[C@H](C)[C@@H](CN(C)Cc2ccc(C(F)(F)F)cc2)OCc2cnnn2CCCC1=O -39.1%
COc1ccc(C(NC(=O)c2c(F)c(F)c(F)c(F)c2F)c2ccccc2)cc1 (stereo not given) -107%
